This is an account of results in PubChem BioAssay AID2797 (The Scripps Research Institute Molecular Screening Center, 2010).

Screen size: about 320,000 compounds; about 820 (0.26%) were called active.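 Rule for the calls: active = activation above the mean activation of all tested compounds plus 3 SD, per screening run (cut at about 20% in these data); inactive = the rest.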 What follows is part of a selection rich in actives, with near analogues and random picks from the rest.

Sequence of Vasopressin V1a receptor (Homo sapiens) (P37288 whole entry, looked up): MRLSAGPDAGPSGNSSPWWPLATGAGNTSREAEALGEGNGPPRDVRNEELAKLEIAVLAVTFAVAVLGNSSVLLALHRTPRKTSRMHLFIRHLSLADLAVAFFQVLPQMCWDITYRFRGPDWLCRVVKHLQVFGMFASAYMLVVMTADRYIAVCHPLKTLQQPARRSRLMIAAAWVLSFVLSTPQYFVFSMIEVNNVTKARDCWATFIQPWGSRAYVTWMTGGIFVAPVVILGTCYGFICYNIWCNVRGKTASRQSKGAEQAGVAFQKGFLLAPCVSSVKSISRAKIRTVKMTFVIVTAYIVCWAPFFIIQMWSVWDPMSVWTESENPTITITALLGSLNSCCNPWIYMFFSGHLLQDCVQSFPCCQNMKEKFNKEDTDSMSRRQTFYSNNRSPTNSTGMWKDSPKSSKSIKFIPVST

This experiment has as its target Vasopressin V1a receptor (Homo sapiens) (UniProt P37288). In words: V1R activation via calcium rise – fluorescence, CHO-V1R cells, counter-screen for OXTR agonist project, primary screen (AID 2797).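 Note: signal is peak over basal fluorescence ratio across a 100 second FLIPR read.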 As to conditions: Fluo-8 calcium fluorescence, agonist mode, at 3 µM, hits give high values, 0% DMSO, 100% 3 nM vasopressin. A general note: The purpose of a counterscreen is to sort out artefacts and off-target activity.
Take `CCNC(=S)NNC(=O)Cc1ccccc1`: the activation is -0.19% (inactive). As for `CCSc1nc(C)c(CCOc2cccc(C)c2)c(=O)[nH]1`, the activation was -0.28% (inactive). With `CN(C(=O)CN(CCO)CC(=O)N(C)C(C)(C)Cc1ccccc1)C(C)(C)Cc1ccccc1` the figure was 53.5% (active); with `Cc1cccn2c(=O)c(/C=C(\C#N)C(N)=O)c(N3CCCCCC3)nc12`, -0.28% (inactive); with `COc1cccc(C(=O)Nc2cc3c(cc2Br)OCCCO3)c1`, -1.23% (inactive). The result for `Cc1ccc(C)c(CN2CCC(CNC(=O)Nc3ccc(C)c(F)c3)CC2)c1` reads 4.31% (inactive); that for `O=C(c1ccc(Br)o1)N(c1ccccn1)C1CCCCC1`, -0.71% (inactive). The result for `CC1CCN(CCC(=O)Nc2ccccc2)CC1` reads 0.38% (inactive).

For `CCOC(=O)C1(C)NC(c2ccco2)C2C(=O)N(c3ccccc3)C(=O)C21` (stereo unspecified), the activation is 3.3% (inactive).

Consider `Cc1cccc(CN2CCC(CNC(=O)Nc3ccc(F)c(Cl)c3)CC2)c1`, for which the activation was 26.4% (active). For the compound `CCC(C)(C)C1CCC(=NNC(=O)c2ccc(Br)o2)CC1` (stereo unspecified), the activation was 0.08% (inactive). With `CCOC(=O)C1=C(NC(=S)NC(=O)c2ccccc2)c2ccccc2CC1(C)C` the figure was 29.8% (active). With `CC1CCN(CC(O)COc2ccc(C(=O)c3ccccc3)cc2)CC1` (stereo unspecified) the figure was 1.88% (inactive). With `CCOc1ccc2[nH]c3nc(SCC(=O)NC4CCCC4)nnc3c2c1` the figure was 1.39% (inactive). For `COCCN(C(=O)CC1CCCCC1)c1c(N)n(CC(C)C)c(=O)[nH]c1=O`, the activation is -0.63% (inactive). With `CCC(C(=O)Nc1ccc(C(C)C)cc1)c1ccccc1` (stereo unspecified) the figure was 40.7% (active); with `O=C(CN1CCCCCC1)Nc1ccc(S(=O)(=O)N2CCCCC2)cc1`, 0.94% (inactive); with `COc1ccc(S(=O)(=O)N2CCOCC2)c(C)c1C`, 0.14% (inactive). The result for `OCCN(Cc1ccccc1)Cc1ccc(Cl)cc1` reads 0.58% (inactive). With `O=C(NCCc1nnc2ccc(SCC(=O)N3CCOCC3)nn12)c1ccccc1` the figure was -0.68% (inactive).

In the case of `NC(N)=Nc1nc2ccc(Br)cc2c(=O)[nH]1`, the activation is 0.39% (inactive). The result for `Cc1ccc(N(C(=O)c2snc(C(N)=O)c2N)C(C(=O)NCC2CCCO2)c2c[nH]c3ccccc23)cc1` (stereo unspecified) reads 2.4% (inactive). The result for `COc1cccc2cc(C(N)=O)/c(=N\NC(=O)c3ccccc3)oc12` reads 1.9% (inactive); that for `Cc1ccc(CNC(=O)c2cccc3c2C(=O)c2ccc(N4CCC(C)CC4)cc2S3(=O)=O)cc1`, 49.5% (active).

`Cc1onc(-c2ccccc2)c1C(=O)NNC(=S)NC(=O)c1ccc(F)cc1`: the activation was 21.1% (active). The result for `Cc1cc(N2C(=O)C(O)=C(C(=O)c3ccc(C)o3)C2c2ccc(OCc3ccccc3)cc2)no1` (stereo unspecified) reads 0.41% (inactive); that for `Cc1nc2scc(-c3cccs3)c2c(=O)n1N`, -0.59% (inactive); that for `c1ccc(-c2cc3c(NCC4COc5ccccc5O4)ncnc3s2)cc1` (stereo unspecified), 1.35% (inactive). The result for `CCC(C)NC(=O)N[C@@H](CCSC)C(=O)O` (stereo partly specified) reads 0.54% (inactive); that for `CCN(CC)c1ccc2cc(C(N)=O)/c(=N\NC(=O)c3ccncc3)oc2c1`, 27.3% (active); that for `O=C(O)/C=C/c1ccc(OCCCF)cc1`, 0.21% (inactive). With `Cc1cc(C)nc(SC(C)C(=O)N/N=C/c2cccs2)n1` (stereo unspecified) the figure was 0.12% (inactive); with `Cc1cc(C)nc(NS(=O)(=O)c2ccc(N3C(=O)C4CCCCC4C3=O)cc2)n1` (stereo unspecified), 1.65% (inactive).

With `COc1ccc(N(C(=O)c2ccc(C)cc2)S(=O)(=O)c2cccs2)cc1`, the activation is 0.59% (inactive). With `COCCCNC(=S)NC(=O)c1ccccc1` the figure was 1.26% (inactive). The result for `C=CCOc1cccc(C2C(C(=O)c3ccc(C)o3)=C(O)C(=O)N2CCCn2ccnc2)c1` (stereo unspecified) reads -0.49% (inactive). With `CN1/C(=C\C=C2\N=C(c3ccc(F)cc3)OC2=O)C(C)(C)c2ccccc21` the figure was 2.99% (inactive); with `Cc1ccc(O)c(-c2cc(C(=O)NCc3ccccc3)[nH]n2)c1`, 0.3% (inactive). For `COc1ccc(C(=O)NC(=S)NNC(=O)c2c(-c3ccccc3)noc2C)cc1`, the activation is 70.5% (active). With `CCCC(C)C(=O)Nc1ccc(NC(C)=O)cc1` (stereo unspecified) the figure was 1.31% (inactive); with `CCC(C)C(=O)Nc1cc([N+](=O)[O-])ccc1Cl` (stereo unspecified), -0.34% (inactive); with `COC(=O)Cc1ccc(NC(=S)NCc2ccc(Cl)cc2)cc1`, 10% (inactive). As for `CC(C)=CCCC(C)CN1CCC(n2nccc2NC(=O)c2ccccc2)CC1` (stereo unspecified), the activation was 0.01% (inactive). With `Cc1ccccc1NC(=O)NCC1CCN(Cc2cccc(Cl)c2)CC1` the figure was 3.18% (inactive).

As for `Cc1cc(NC(=O)CCN2CCN(Cc3ccccc3)CC2)ccc1Br`, the activation was 26.5% (active). With `CC1CCN(c2c(NCc3ccc(C(=O)NCc4ccccc4)cc3)c(=O)c2=O)CC1` the figure was 0.76% (inactive); with `O=C(CN1C(=O)CCC1=O)Nc1ccc(S(=O)(=O)N2CCOCC2)cc1`, 0.29% (inactive). With `O=C(Nc1ccc(Cl)cc1)Nc1ccc(Oc2cccnc2)nc1` the figure was 15.2% (inactive); with `COc1ccc(C(=O)NC(=S)NC2CCCCC2)cc1`, -0.74% (inactive).

As for `C=CCSc1nc2c(c(=O)[nH]c(=O)n2C)n1Cc1ccccc1`, the activation was 0.69% (inactive). The result for `CN(C)c1ccc(/C=C2\NC(=S)N(Cc3ccccc3)C2=O)cc1` reads 70.8% (active); that for `COc1ccccc1NC(=O)/C=C/C(N)=O`, 0.73% (inactive). The result for `Cc1cc(NC(=O)CCC(=O)N(CC(=O)NCC2CCCO2)c2ccccc2)no1` (stereo unspecified) reads -0.14% (inactive).

Regarding `CCCc1ccc(OCC(=O)NNC(=S)NC(=O)c2ccco2)cc1`, the activation was 19.5% (inactive).

Turning to `O=C1C=CN2CCCC2CC1` (stereo unspecified), the activation is 0.74% (inactive).

With `CCNC(=O)COc1cc(C)c(Br)c(C)c1`, the activation is 2% (inactive).
